# Experimental data published in PMC4336329 (PLoS ONE, 2015).
# About 14,000 (4.5%) of roughly 310,000 compounds showed an effect of 50% or more. Effects have a minus sign here. The list comes from a sample in which strong results are over-represented; it also holds similar structures and randomly drawn compounds.
# Target: human ether-à-go-go-related gene (hERG) potassium channel (human, UniProt Q12809)
# Assay: primary screen, population patch clamp on CHO cells stably expressing hERG; higher = less effect of the substance
# 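Note: peak tail current of the secondary pulse compared with the same well before compound.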
# Sequence of human ether-à-go-go-related gene (hERG) potassium channel (Q12809 whole entry, looked up): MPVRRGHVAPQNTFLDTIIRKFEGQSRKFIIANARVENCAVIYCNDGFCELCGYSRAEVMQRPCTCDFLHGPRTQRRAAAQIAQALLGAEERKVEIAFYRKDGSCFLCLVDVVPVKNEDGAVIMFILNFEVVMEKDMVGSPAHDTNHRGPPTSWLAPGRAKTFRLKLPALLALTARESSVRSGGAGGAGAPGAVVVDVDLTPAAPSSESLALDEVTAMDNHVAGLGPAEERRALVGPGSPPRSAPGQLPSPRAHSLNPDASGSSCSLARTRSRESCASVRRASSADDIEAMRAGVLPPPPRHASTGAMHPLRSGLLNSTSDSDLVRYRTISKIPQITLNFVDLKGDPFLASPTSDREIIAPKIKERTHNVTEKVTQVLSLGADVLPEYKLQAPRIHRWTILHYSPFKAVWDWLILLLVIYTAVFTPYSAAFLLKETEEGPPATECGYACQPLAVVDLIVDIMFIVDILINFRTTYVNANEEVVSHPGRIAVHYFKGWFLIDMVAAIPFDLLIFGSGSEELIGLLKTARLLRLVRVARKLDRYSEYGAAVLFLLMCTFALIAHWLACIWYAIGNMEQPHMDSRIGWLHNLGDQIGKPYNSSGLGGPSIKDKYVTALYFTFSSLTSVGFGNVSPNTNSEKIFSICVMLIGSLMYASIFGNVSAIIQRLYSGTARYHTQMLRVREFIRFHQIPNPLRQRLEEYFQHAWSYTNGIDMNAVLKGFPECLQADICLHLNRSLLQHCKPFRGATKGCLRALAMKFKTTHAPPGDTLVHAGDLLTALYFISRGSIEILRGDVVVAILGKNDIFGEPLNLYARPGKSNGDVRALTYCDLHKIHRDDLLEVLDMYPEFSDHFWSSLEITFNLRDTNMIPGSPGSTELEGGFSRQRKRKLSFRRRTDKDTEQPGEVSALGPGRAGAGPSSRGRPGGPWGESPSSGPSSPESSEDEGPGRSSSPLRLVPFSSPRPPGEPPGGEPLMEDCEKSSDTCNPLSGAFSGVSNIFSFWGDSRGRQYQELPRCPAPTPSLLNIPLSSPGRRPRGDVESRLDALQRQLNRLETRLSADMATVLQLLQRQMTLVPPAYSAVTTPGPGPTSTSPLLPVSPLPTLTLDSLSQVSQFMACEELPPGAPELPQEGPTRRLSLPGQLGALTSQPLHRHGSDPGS
row,SMILES,"hERG current change (%, negative = inhibition) at 10uM"
1,CC(=O)c1cc(CN2CCN(CC=C(C)C)C(CCO)C2)cs1 (centres unmarked),16.3%
2,O=C(Nc1ncc(S(=O)(=O)c2ccc([N+](=O)[O-])cc2)s1)c1cccnc1,-2.29%
3,CCOc1ccc(/C=C/c2[nH]c(=O)[nH]c(=O)c2[N+](=O)[O-])cc1,8.01%
4,Cc1ccc(-c2nc(NCc3ccco3)c3ccccc3n2)cc1,4.65%
5,CC1CCN(CCC(=O)N2CCCc3c2c(=O)oc2ccc(O)cc32)CC1,-14%
6,Cc1ccc(NC(=O)c2ccc(Cl)c(S(=O)(=O)N3CCCCC3)c2)nc1,-23.4%
7,CC(=O)c1ccc(N2CCN(CC(O)COC(c3ccccc3)c3ccccc3C)CC2)cc1 (centres unmarked),-41%
8,Cn1c(=O)c2c(ncn2CC(=O)Nc2ccccc2)n(C)c1=O,13.9%
9,CC(=O)Oc1ccc2c(C)c(CC(C)O)c(=O)oc2c1 (centres unmarked),6.98%
10,CN(CC(=O)Nc1ccccc1Br)C(=O)c1cccn1C,16.2%
11,CCC(=O)c1ccc(N2CCCCC2)c(F)c1,8.26%
12,Cn1nc(-c2ccc(N3CCOCC3)c(NS(=O)(=O)c3ccc(Cl)cc3)c2)c2ccccc2c1=O,-9.74%
13,CC(C)N1CCC(N2CCN(Cc3cccc4nonc34)CC2CCO)CC1 (centres unmarked),3.08%
14,CN1CCN(c2ccc(C(F)(F)F)cc2NC(=O)c2ccco2)CC1,-54.5%
15,Cc1nn(C)c(C)c1S(=O)(=O)N(CC(=O)NCCCN1CCC(C)CC1)c1ccc(C(C)C)cc1,-64.7%
16,NC(=O)Cn1c(=O)n(CCc2ccccc2)c(=O)c2c3c(sc21)CCCC3,-15%
17,Cc1sc(NC(=O)C2CCCCC2C(=O)O)c(C(N)=O)c1-c1ccc(C(C)C)cc1 (centres unmarked),-9.39%
18,Cc1cccn2c(=O)c3cc(C(=O)NCCCOC(C)C)sc3nc12,-6.24%
19,CCN(CC)CCOC(=O)C(c1ccccc1)c1ccccc1.Cl,-52.2%
20,c1ccc(-c2csc3nnc(SCc4ccc5c(c4)OCCO5)n23)cc1,-3.29%

row,SMILES,"hERG current change (%, negative = inhibition) at 10uM"
1,N=C1N(/N=C/c2ccccc2)C(=Nc2ccccc2)C(=S)N1c1ccccc1,2.03%
2,COc1ccc(N2CCN(C(=O)C3CCCN(S(=O)(=O)c4c(C)noc4C)C3)CC2)cc1 (centres unmarked),-59.9%
3,CCc1c(C)c(C#N)c2nc3ccccc3n2c1Nc1c(C)n(C)n(-c2ccccc2)c1=O,-5.49%
4,COc1ccc(C2C(C#N)=C(/N=C/N3CCOCC3)OC3=C2C(=O)CC(C)(C)C3)cc1OC (centres unmarked),-13.5%
5,CCN1CCCC1Cn1cnc2c([nH]c3ccc(OC)cc32)c1=O (centres unmarked),-66.1%
6,CCOC(=O)N1CCN(Cc2nc3cc([N+](=O)[O-])ccc3n2C)CC1,-24.5%
7,Cc1ccc(S(=O)(=O)N(CC(O)CN(C)C)c2ccccc2)cc1.Cl (centres unmarked),-65.6%
8,COc1cccc(NC(=O)CSc2nnnn2C(C)C)c1,2.64%
9,Cl.O=C(CCN1CCc2ccccc2CC1)c1ccc2c(c1)OCCO2,-60.6%
10,CC(=O)Nc1ccccc1C(F)(F)F,21.2%
11,COc1cc(C(=O)Nc2ccc3c(c2)OCO3)ccc1-n1cnnn1,-15.6%
12,Cc1cc(S(=O)(=O)n2cnc3cc([N+](=O)[O-])ccc32)ccc1Cl,-2.69%
13,Nc1c(S(=O)(=O)c2ccccc2)c2nc3ccccc3nc2n1CCN1CCOCC1,-38.2%
14,COc1ccc(NC(=O)N(CCN2CCCC2)Cc2cc3cc(OC)c(OC)cc3[nH]c2=O)cc1,-4.32%
15,CC(C)CN(C(=O)CN(C)C(=O)Cc1ccccc1Cl)c1c(N)n(CC(C)C)c(=O)[nH]c1=O,20.7%
16,COCCN1CCC(CNCc2cn(-c3cc(C)ccc3C)nc2-c2ccccc2)C1 (centres unmarked),-18%
17,Cc1cccc2nc(CSc3nnc(N)s3)cn12,-9.23%
18,Cc1ccc([N+](=O)[O-])cc1NC(=O)c1ccc2c(c1)OCO2,11.4%
19,CC(Oc1ccccc1)C(=O)NNS(=O)(=O)c1ccc([N+](=O)[O-])cc1 (centres unmarked),13.4%
20,COc1ccc(S(=O)(=O)N2CCOCC2)cc1NC(=O)CCc1nc2ccccc2c(=O)[nH]1,21.5%

row,SMILES,"hERG current change (%, negative = inhibition) at 10uM"
1,COc1ccc(CCNC(=O)C2CC3Cn4c(nc5ccccc54)C3N2C)cc1 (centres unmarked),-8.64%
2,CCCCCN(C(=O)COC(=O)CSc1ccc([N+](=O)[O-])cc1)c1c(N)n(CCCC)c(=O)[nH]c1=O,-40.5%
3,CC(=O)N1CCN(c2ccccc2NC(=O)c2ccc(C#N)cc2F)CC1,-49.6%
4,O=C(O)Cn1nc2c3c(cccc3c1=O)-c1ccccc1-2,8.18%
5,COc1cc(NC2c3ccccc3C(=O)N2Cc2ccccc2Cl)cc(OC)c1OC (centres unmarked),-0.846%
6,O=C(CSc1ccccc1)Nc1ccc(N2CCOCC2)c(F)c1,11.8%
7,Cn1c(=O)[nH]c(=O)c2c1nc(Br)n2CCCSc1nc2ccccc2o1,-66.8%
8,COC(C)(C)[C@H](O)COc1c2ccoc2cc2oc(=O)ccc12,11.2%
9,COc1ccc(NC(=O)N2CCC(C(=O)c3ccc(F)cc3)CC2)cc1,-18.6%
10,CCOC(=O)CNC(=S)N(CCCN1CCCC1)Cc1cccs1,-53.6%
11,Cc1c(N/C(=N/S(=O)(=O)c2ccccc2)c2ccc(Cl)cc2)c(=O)n(-c2ccccc2)n1C,-30.7%
12,CCCC(=O)Nc1cccc(NC(=O)c2ccc3c(c2)OCO3)c1,-52.3%
13,CC(O)C(=O)O.Cc1ccc(CN(CC(O)COc2cccc3[nH]cc(C)c23)C(C)(C)C)cc1 (centres unmarked),-60.8%
14,Cc1ccc(C(=O)NCCNS(=O)(=O)c2ccccc2)cn1,12.7%
15,CCOC(=O)c1cc2occc2n1CC(=O)N1CCN(C(=O)c2ccco2)CC1,-36.8%
16,CCN(CC)CCOCCOc1ccc(Cl)c2ccccc12,-68%
17,O=C(CSc1nnc(-c2ccccc2)o1)NC1CCCCC1,-16.6%
18,COc1ccc(C(=O)Cn2nc(CNc3ccc(Br)cc3)[n+]3c2CCCCC3)cc1.[Br-],15.4%
19,Cc1ccc(C)c(OCCC(=O)NCCc2ccc(Cl)cc2)c1,21.6%
